# About 83,000 compounds went through this panel and 20% of them were active in at least one assay; those are over-represented in the sample as a whole.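 Cells were grown in 96-well plates and exposed to the test compound at a single concentration for 48 hours; results are reported as percent growth, with values below 10 considered active.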 Unmarked numbers belong to inactive results. Activity calls are given as the source filed them.
# System: HL-60(TB) leukemia
# Test: NCI-60 one-dose screen, 48 h (100 = growth as untreated, 0 = no growth, -100 = all killed)
# Settings: 10 µM unless noted
row,Structure (SMILES),growth
1,O=C(Nc1ccc(Nc2ccncc2)cc1)c1ccc(C(=O)Nc2ccc(Nc3ccncc3)cc2)cc1,23%
2,N=c1sc(Cc2cc(Cl)ccc2Cl)cn1CC(=O)c1ccccc1,29.6%
3,C#Cc1cc(C(=O)Nc2ccc(CN3CCN(C)CC3)c(C(F)(F)F)c2)ccc1C,77.8%
4,CN(C)C(=S)N=Nc1c(O)[nH]c2ccccc12,-40.3% (active)
5,OC(c1cc2ccc(C(F)(F)F)cc2c2cc(C(F)(F)F)ccc12)C1CCCCN1 (centres undefined),-72.8% (active)
6,C#Cc1ccc(-n2c(/C=C/c3cc(OC)c(OC)c(OC)c3)nc3ncccc3c2=O)cc1,26.5%
7,Cc1ccc(-[n+]2c3cc(N)c(C)cc3nc3cc(C)c(Nc4ccccc4)cc32)cc1,-20.6% (active)
8,C=C(CN1CC=CCC1)[C@@H]1CC[C@]2(CO)CC[C@]3(C)[C@H](CC[C@@H]4[C@@]5(C)CC[C@H](O)C(C)(C)[C@@H]5CC[C@]43C)[C@@H]12,99.9%
9,CCOC(=O)c1ccc(N2NC(=O)/C(=C/c3ccc([N+](=O)[O-])o3)C2=O)cc1,85.5%
10,COc1cc(C2CC(c3c(C)[n+]([O-])c4ccccc4[n+]3[O-])=NN2)cc(OC)c1OC (centres undefined),97.8%
11,CC1=CN2C(=NC3=C(CCCC/C3=C\c3ccccc3)C2c2ccccc2)S1 (centres undefined),102%
12,CCCCNc1nnc(-c2cc(-c3cc4ccccc4o3)nn2-c2ccccc2)o1,86.5%
13,Nc1ccn(C2OC(CO)C(O)C2F)c(=O)n1 (centres undefined),105%
14,O=C(NC1CCS(=O)(=O)C1)c1ccc(C(=O)c2ccccc2)cc1 (centres undefined),191%
15,COC(=O)[C@]12CC[C@@H](C)[C@H](C)[C@@H]1C1=CC[C@@H]3[C@@]4(C)C(C=O)=C[C@@](C)(CO)[C@@H]4[C@H](O)C[C@@]3(C)[C@]1(C)CC2,-14.4% (active)
16,O=C(Nc1cccc([N+](=O)[O-])c1)c1ccc2ccccc2c1O,39.4%
17,COc1ccc(Cn2cc3c(c2-c2cc(OC)c(OC)c(OC)c2)CCc2cnoc2-3)cc1[N+](=O)[O-],11%
18,O=C(N/N=C\c1ccc(Cl)cc1Cl)c1ccncc1,87.6%
19,Fc1cc(-c2ncc(-c3cc(F)c(F)c(F)c3)c(NC3CCCCCC3)n2)cc(F)c1F,97.4%
20,COc1cccc(NC(=O)OC(C)C)c1,72.7%

row,Structure (SMILES),growth
1,NC(=O)Nc1ccc(-n2cnc3cc(-c4ccc(O)cc4)ccc32)cc1,95.4%
2,Cc1nn(-c2ccc(Cl)cc2)c2ncnc(N/N=C/c3cccc([N+](=O)[O-])c3)c12,31%
3,C=C(C)[C@@H]1CC[C@]2(C)CC[C@]3(C)[C@H](CC[C@@H]4[C@@]5(C)CCCNC(C)(C)[C@@H]5CC[C@]43C)[C@@H]12,35.7%
4,COc1ccc(-c2cncnc2N)cc1OC,95.8%
5,CC1CCCC(C(=O)O)C1C(=O)O (centres undefined),81.8%
6,COc1cc(-c2nc(-c3nnc(-c4ccccc4Cl)o3)c3ccccn23)cc(OC)c1OC,67.1%
7,COc1cc(OC)c(NC(=O)C(Sc2nc(C)cc(C)c2C#N)c2ccccc2)cc1Cl (centres undefined),94.1%
8,Cc1ccc(-c2cc3nc(C(Cl)Cl)nc(-c4cccnc4)n3n2)cc1,10.5%
9,CS(=O)(=O)Nc1cccc(-c2cc(-c3ccccc3Cl)c(C#N)c(N)n2)c1,8.6% (active)
10,CCOC(=O)c1c(C)c2c(n1Cc1ccccc1)CSc1cc(C#N)c(=O)[nH]c1-2,76.8% [100 µM]
11,C[C@]12CCC(=O)C=C1CC[C@H]1[C@@H]3C[C@@H](O)[C@](O)(C(=O)CO)[C@@]3(C)C[C@H](O)[C@@]12F,98.1%
12,CCCCCCC(C)N(CC(C)(C)O)C(=O)c1ccc([N+](=O)[O-])cc1 (centres undefined),95.7%
13,COc1ccc2c(c1)[n+](=O)c(C(=O)/C=C/c1cc(OC)c(OC)c(OC)c1)c(C)n2[O-],42.6%
14,Nc1nc(Cl)c2c(ncn2Cc2ccc(CCl)cc2)n1,90.5%
15,CC(=O)c1ccc(Nc2nc(NCCO)nc(Nc3ccc(Cl)cc3)n2)cc1,103%
16,O=C(O)c1cn(C2CC2)c2cc(N3CCN(Cc4c(O)ccc5ccccc45)CC3)c(F)cc2c1=O,71.6%
17,CCOC(=O)c1[nH]c2c(c1C)-c1[nH]c(=O)c(S(=O)(=O)c3ccccc3)cc1SC2,54.7% [100 µM]
18,CN1CCN(Cc2ccc(NC(=O)c3cncc(C#Cc4cncc5[nH]ncc45)c3)cc2C(F)(F)F)CC1,-28.9% (active)
19,O=S(=O)(O)C(C(I)I)S(=O)(=O)O,109%

# — PubChem BioAssay (NCI)
